From PubChem BioAssay (NCI) come the findings set out here.

“And” between values parts separate entries of the source, which are not always exact repeats. Identical values can stand only once. The panel holds about 83,000 compounds, 20% with a hit somewhere; the sample as a whole holds those more often.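 Plates (96-well) were seeded with cells, treated with compound at one concentration, and incubated for 48 hours before percent growth was determined.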 Values without a mark were called inactive. The source made the active and inactive calls. Rule for the calls: active = growth percent below 10; inactive = the rest.

The subject of the test is MDA-MB-468 breast. Description: NCI-60 one-dose screen, 48 h (100 = growth as untreated, 0 = no growth, -100 = all killed). As to conditions: 10 µM unless noted.
On to `CCN(CC)c1ccc(/C=N/NC(=O)Cc2ccc(Nc3ccnc(C(F)(F)F)c3)cc2)c(O)c1`, for which the growth is 26.1%.

Take `CCCCc1nc(/C=N/Nc2nc(Nc3ccccc3)nc(Nc3ccc(S(N)(=O)=O)cc3)n2)c(Cl)[nH]1`: the growth is -12.5% (active).

Take `O=C1c2c(c3c4cc(Br)ccc4[nH]c3c3ccc4ccccc4c23)C(=O)N1CCO`: the growth was 100%.

`O=C(/C=C/c1ccc(F)cc1)c1ccc(NC(=O)N2CCN(c3cc4c(cc3F)c(=O)c(C(=O)O)cn4C3CC3)CC2)cc1`: the growth was 68.3%.

Take `COc1cc(NCCCN(CC(C)C)CC(C)C)c2ncccc2c1`: the growth is -27.1% (active).

Consider `COc1cc(C(=O)/C=C/c2cccnc2Nc2ccccc2)cc(OC)c1OC`, for which the growth is -93.8% (active).

As to `SCc1ccc(CS)cc1`, the growth was 111%.

In the case of `CCCCC(=O)N/N=C/c1cc(I)cc(I)c1O`, the growth is 69%.

As for `CCOc1ccc2cc(-c3nn(CC4CCN(C)CC4)c4ncnc(N)c34)ccc2c1`, the growth is 85.6% and 42%.

Take `O=C(c1nc2ccccc2[nH]1)C1C(c2ccc(Cl)cc2)C2CC3CCCC[C@H]3N2[C@@]12C(=O)Nc1cc(Cl)ccc12` (stereo not given in full): the growth is 12.1%.

Turning to `O=C(CCCCCC/C=C\c1csc(Br)n1)NO`, the growth is 84.9%.

In the case of `NS(=O)(=O)c1cc2c(cc1Cl)NC(C(Cl)Cl)NS2(=O)=O` (stereo not given), the growth was 101% and 108%.

With `O=C(Cn1nncc1CN1C(=O)CSC1=O)Nc1ccc(F)cc1`, the growth was 104%.

For `N#C/C(=N\Nc1ccc(F)cc1)C(=O)Nc1cc(-c2ccccc2)nn1-c1ccccc1`, the growth is -21% (active).

As to `O=C1/C=C/[C@@H](O)[C@@H]2C[C@@H](O)C[C@H]2/C=C/CCCCO1`, the growth was -36.1% (active).

As for `O=C(CN1CCN(c2cc(=O)n(-c3ccccc3)c3ccccc23)CC1)Nc1nc(-c2ccccc2)cs1`, the growth was 13.3%.

For `COc1cccc(CCC(=O)c2cc3c(N)c(C(=O)Nc4cccc(Cl)c4C)sc3nc2C)c1`, the growth was 15.1%.

For `O=C(Nc1cccc(-n2ccc3c(NC(=O)c4ccccc4)nccc32)c1)c1ccc(N2CCOCC2)c(C(F)(F)F)c1`, the growth is -2.66% (active).

Regarding `CNCCNc1nc2ccccc2c2c(=O)c3cccc(OC)c3sc12`, the growth is 20.9%.

`CCOC(=O)n1cc(C2=C(c3ccc(OC)c(OC)c3)COC2=O)c2ccccc21`: the growth is -41.8% (active).

Take `C#CCN(C)CCCOc1ccc(NCc2ccc(C(=O)NO)cc2)cc1Cl`: the growth was -5.18% (active).

Consider `CCOC(=O)C(Cc1ccc(OC)cc1)C(=O)OCC`, for which the growth was 55.3%.

Take `CC(C)(C)c1cc(/C=N/NC(=O)c2ccccc2NC(=O)c2cccs2)c(O)c(C(C)(C)C)c1`: the growth is 25.3%.

With `Oc1c(Cl)cc(Cl)c2ccc(Cn3cc(-c4cc(C(F)(F)F)cc(C(F)(F)F)c4)nn3)nc12`, the growth was 18.6%.

With `NNC(=S)N1N=C(c2cc3ccccc3o2)CC1c1c[nH]c2ccccc12` (stereo not given), the growth is 15.3%.

Consider `CN1CC[C@@H]2[C@@]3(C)CC[C@H](O)C(C)(C)[C@@H]3CC[C@@]2(C)[C@]2(C)CC[C@@]3(CO)CCC(C)(C)C[C@@H]3C12` (stereo not given in full), for which the growth is 62%.

Consider `O=C1CC(c2ccccc2)Cc2nc3ccc(Br)cc3cc21` (stereo not given), for which the growth is 0.354% (active).

In the case of `O=[N+]([O-])c1ccc(O)c(-c2nc3ccccc3s2)c1`, the growth is 63.5%.

As for `COc1ccc(/C(C)=C(\c2ccc(Cl)cc2)c2ccc(OCCN)cc2)cc1`, the growth was 67.2%.

With `COc1cccc2c(=O)c3c(sc12)c(NCCCNCCO)nc1ccccc13`, the growth was 71.3%.

In the case of `COc1cccc(-c2nn(-c3ccccc3)cc2-c2ccnc(NCCCNS(=O)(=O)c3ccc(Br)cc3)c2)c1`, the growth is 35.5%.

Regarding `Cc1ccc2c(n1)C(=O)C(Cl)=C(Nc1ccc(C(F)(F)F)cc1)C2=O`, the growth is -48.5% (active).

Regarding `COc1ccc2c(c1)c(CC(=O)NCCOCCOCC(=O)Nc1ccc(OC)c(C(N)=O)c1O)c(C)n2C(=O)c1ccc(Cl)cc1`, the growth is 88.6%.

As for `COCCOCCOCc1n(Cc2ccc3ccccc3n2)c2ccccc2[n+]1Cc1ccc2ccccc2n1`, the growth is -17.4% (active).

In the case of `O=C(c1cccc(N2CCOCC2)n1)c1c[nH]c2ccccc12`, the growth was 89.5%.

On to `O=C(O)c1ccc(-n2cc(CNc3ccc(Cl)cc3)c(-c3ccc(F)cc3)n2)cc1`, for which the growth is 106%.

As for `COc1ccc(/C=N/NC(=O)Cn2c(-c3ccc(S(C)(=O)=O)cc3)nc3ccccc32)cc1`, the growth is 98.3%.

In the case of `CCCCCCCCCCCCCCCCCCOc1ccccc1CCCOP(=O)(O)OCC[N+](C)(C)C`, the growth was 77.3%.

Turning to `Clc1cc(Cl)cc(N2N=C(c3cccc(Nc4ccncc4)c3)CC2c2ccc(Br)cc2)c1` (stereo not given), the growth is 44.9%.

Turning to `COc1cc(-c2nn(C)nc2-c2cc3ccccc3s2)cc(OC)c1OC`, the growth is 39.8%.
